Assay results taken from PubChem BioAssay (EPA / NIEHS).
The source made the active and inactive calls. Rule for the calls: active = hit-call score of the fitted dose curve at least 0.9, where 1 is the maximum; inactive = score below 0.9.

read-out: Cellular tumor antigen p53 (Homo sapiens) (UniProt P04637); test: LTEA_HepaRG_TP53: Life Technologies and Expression Analysis (LTEA) Assay for Tumor Protein P53 (TP53) using HepaRG (AID 2283537); conditions: mRNA level, 48 h; actives raise or lower the signal
Method: LTEA_HepaRG is a cell based, multiplexed-readout assay that uses HepaRG, a human liver cell line, with measurements taken at 48 hours after chemical dosing on a 96-well plate.LTEA_HepaRG_TP53 is one of 102 assay component(s) measured in the LTEA HepaRG cell culture assay. It is a marker of Oxidative Stress.Data from the assay component LTEA_HepaRG_TP53 was analyzed into 1 endpoint. This assay endpoint, LTEA_HepaRG_TP53, was analyzed with bidirectional fitting relative to DMSO as the negative control and baseline of activity. Using a type of inducible reporter, measures of mRNA induction for gain or loss-of-signal activity can be used to understand regulation of transcription factor activity. To generalize the intended target to other relatable targets, this assay endpoint is annotated to the dna binding intended target family, where the subfamily is tumor suppressor.
A total of 1060 chemcials from the ToxCast library were tested in eight-point concentration-response experiments. Cell culture and cytotoxicity assays were conducted at Thermo Fisher Scientific's Custom Services facility (Madison, WI). A single lot of human HepaRG cells (Thermo Fisher Scientific, Frederick, MD) was used for the cell culture experiments. 96-well format collagen type I coated plates of human HepaRG cells were prepared using established methods. Briefly, cryopreserved HepaRG cells were thawed, plated at a density of approximately 100,000 cells/well in HepaRG Thaw, Plate, and General Purpose media (HPRG770, Thermo Fisher Scientific), and incubated for 48 hours. 0.5% DMSO was selected as vehicle control to balance the requisite need of DMSO in HepaRG cultures to maintain differentiation (for example, baseline metabolism, proportions of hepatocytes vs. cholangiocytes), while enabling further hepatic receptor pathway activation (for example, PXR and CAR) in response to chemical exposure. 48 hours after plating, the culture medium was replaced with HepaRG Serum-Free Incudtion Media. Cells were exposed to each test chemical in duplicate and maintained in CO2 incubators for another 48 hours. Chemical plates were thawed to room temperature and 200x concentrations of treatment groups were prepared. 8-point conentration-reponse curves were made with the highest exposure at 100 uM, followed by half-log dilutions, all in 0.5% DMSO. Each test plate contained variouse controls, induction positive controls (1mM phenobarbital), cytotoxicity positive controls ([…] aflatoxin B1), vehicle controls (0.5% DMSO), and total lysis controls (0.5% DMSO). Cell morphology images were taken using an Essen IncuCyte FLR automated microscope, with six 96-well plates imaged in about 24 minutes. Images were captured and exported and JPEG files. Spent culture media was transfered to black-well plates for the LDH assay, and remaining media was sorted at -80 C for later use. Cells were treated with RLT buffer and frozen until shipped for gene expression analysis. Total RNA was isolated from the cell suspension in 75 uL of Buffer RLT (Qiagen, Germantown, MD 20874) by Quintiles/Expression Analysis (Durham, NC) using a custom isolation procedure. Total RNA from each plate well was transferred to a preamplification plate. Fluidigm's 96.96 Dynamic ArrayTM (Fluidigm, Amsterdam, the Netherlands) technology was used for gene expression analyses by quantitative reverse transcription polymerase chain reaction (qRT-PCR, performed by Quintiles/Expression Analysis, Durham, NC)89. Standard TaqManTM Assays (Applied Biosystems/ThermoFisher Scientific, Foster City, CA) were used to assess the expression of 93 genes selected based on their selectivity and sensitivity to important hepatic receptors known to be modulated by environmental chemicals; importance in human hepatocyte functionality; and hepatotoxicity. […]

Chain of Cellular tumor antigen p53 (Homo sapiens) (P04637 whole entry, looked up): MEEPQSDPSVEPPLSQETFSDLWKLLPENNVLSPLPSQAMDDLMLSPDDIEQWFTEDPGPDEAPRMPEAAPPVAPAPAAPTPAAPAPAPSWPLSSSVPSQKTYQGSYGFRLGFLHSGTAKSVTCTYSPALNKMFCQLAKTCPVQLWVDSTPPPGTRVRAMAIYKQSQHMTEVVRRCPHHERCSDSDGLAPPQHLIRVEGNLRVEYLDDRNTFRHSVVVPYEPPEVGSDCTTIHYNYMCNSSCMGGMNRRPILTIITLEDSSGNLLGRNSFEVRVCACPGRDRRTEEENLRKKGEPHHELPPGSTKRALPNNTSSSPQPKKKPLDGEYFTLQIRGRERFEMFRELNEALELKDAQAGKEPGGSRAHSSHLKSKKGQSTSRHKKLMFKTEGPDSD

| Compound | AC50 | outcome |
| --- | --- | --- |
| Nc1ccc(Cl)cc1N | 12.4 µM (active) |  |
| CCN(CC)CCO |  | inactive |
| C[N+](C)(C)CC1CO1 (stereo not given) |  | inactive |
| O=C(N[C@H](c1ccccc1)[C@@H]1CN2CCC1CC2)c1c(Cl)ccc(C(F)(F)F)c1Cl |  | inactive |
| ClC1=C(Cl)C2(Cl)C3C(Cl)C=CC3C1(Cl)C2(Cl)Cl (stereo not given) | 14.1 µM (active) |  |
| Cc1cc(N=Nc2ccccc2C)ccc1N | 1.97 µM (active) |  |
| CC(O)CCO (stereo not given) |  | inactive |
| CO[C@@H]1[C@H](OC(=O)NC(=O)CCl)CC[C@]2(CO2)[C@H]1[C@@]1(C)O[C@@H]1CC=C(C)C |  | inactive |
| C1=Cc2cccc3cccc1c23 |  | inactive |
| Clc1ccc(Cl)c(Cl)c1 |  | inactive |
| c1ccc(N=Nc2ccccc2)cc1 |  | inactive |
| [As]#[In] |  | inactive |
| CN(C)c1ccc(C(=O)c2ccc(N(C)C)cc2)cc1 |  | inactive |
| CCN(CC)N=O |  | inactive |
| CCC[CH2][Sn]([Cl])([CH2]CCC)[CH2]CCC | 11.6 µM (active) |  |
| Cc1ccc([N+](=O)[O-])cc1 |  | inactive |
| c1ccc2c(c1)oc1ccccc12 |  | inactive |
| Cc1ccc(N)c(N)c1 |  | inactive |
| O=[N+]([O-])c1ccc(Oc2ccc(Cl)cc2Cl)cc1 |  | inactive |
| c1ccc(C2CO2)cc1 (stereo not given) |  | inactive |

| Compound | AC50 | outcome |
| --- | --- | --- |
| Nc1ccc(Oc2ccc(N)cc2)cc1 |  | inactive |
| COC(=O)c1ccccc1N |  | inactive |
| OCCCBr |  | inactive |
| Nc1cc(Cl)cc(C(=O)O)c1Cl |  | inactive |
| Cc1ccc(N)cc1 |  | inactive |
| c1ccc(NNc2ccccc2)cc1 |  | inactive |
| O=Cc1ccco1 |  | inactive |
| CC(C)(C)OOC(C)(C)CCC(C)(C)OOC(C)(C)C |  | inactive |
| C=CCc1ccc2c(c1)OCO2 |  | inactive |
| CNC(=O)Oc1cccc2c1OC(C)(C)C2 |  | inactive |
| Oc1ccc2ccc3cccc4ccc1c2c34 |  | inactive |
| CCCCOC(=O)c1ccccc1C(=O)OCc1ccccc1 |  | inactive |
| CCCCCCCCOC(=O)c1ccc(C(=O)OCCCCCCCC)c(C(=O)OCCCCCCCC)c1 |  | inactive |
| ClCCOCCCl |  | inactive |
| O=P(OCCCl)(OCCCl)OCCCl |  | inactive |
| O=C(O)C1C2CCC(O2)C1C(=O)O (stereo not given) |  | inactive |
| Cc1ccc(N=C=O)cc1N=C=O |  | inactive |
| CC(C)N(Cc1ccccc1)C(=O)C(C)(C)C |  | inactive |
| CN(C)c1ccccc1 |  | inactive |
| CC(C)(C)OOC(=O)c1ccccc1 |  | inactive |
